Sequences and labels used below:
T1: UNK ZnF1-3 (human, UniProt Q9C0B0 31-174)
T1 sequence: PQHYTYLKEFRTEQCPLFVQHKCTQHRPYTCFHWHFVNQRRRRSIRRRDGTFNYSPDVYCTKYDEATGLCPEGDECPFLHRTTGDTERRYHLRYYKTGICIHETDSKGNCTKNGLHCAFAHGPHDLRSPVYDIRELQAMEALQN

B1: chr12:56499883:56499884:+_ENSMUSG00000021024_ENSMUST00000021412|mus_mus|FALSE|FALSE (ssRNA)
RNA: GGGAGUUCUACAGUCCGACGAUCGAUAGUAAUGUGACGGUCAAAACCGGCGCUGGAACCCCGGGACAUGGCGUUCCUGCUAUUUUAAACACAGUCUGCACCCCGUAGCACACACACCAGGGACCCAAGCCCCCUCCCGGAAGUCAACAGAGGAUUGAGCAUCA
B2: chr8:110352747:110352748:+_ENSG00000120533_ENST00000521662|hu_mus|FALSE|FALSE (ssRNA)
RNA: GGGAGUUCUACAGUCCGACGAUCCAGGGCUCUGCCUUUUGGAGUGAUUUCAGCCACCAAGUCAUCAACAGUAACGUGUUCUAGUCCUUUUUCUUUAAUUACCUCUUUACAGUGUGCCUUUAGCUGAUCCUUCCAGCCGCACUCCAACAGAGGAUUGAGCAUCA
B3: chr6:31457689:31457690:+_ENSMUSG00000025609_ENSMUST00000142469|perfect_dup|motif|central (ssRNA)
RNA: GGGAGUUCUACAGUCCGACGAUCUGAUCAGGUCUACCAGGUUGCCUUUAGGAGGAGUCAUGCUGUCAGGAAAGAAAUUUACGGAGGUGUCAAAGAGCUGAGUUCUUUGAGCAUAGGUAUGAUCCACAUCUGAAAAGCCAUAAUCAACAGAGGAUUGAGCAUCA
B4: chr12:25667166:25667167:+_ENSMUSG00000036333_ENSMUST00000066652|mus_mus|motif|central (ssRNA)
RNA: GGGAGUUCUACAGUCCGACGAUCUCUUCCACAUAAUUUAUCACACUCUGUGAUAUAAGAACCGACAUUUUCACAGAAAUCGGUAGCCGACUUUAAUUCACCGUGUCACGGCCUGGCCGAAGACGGCGCCCUCAGCUCUGCAGACAACAGAGGAUUGAGCAUCA
B5: chr19:8913615:8913616:-_ENSMUSG00000071658_ENSMUST00000096259|mus_hu|mus_mus_mus_hu_False|1_8 (ssRNA)
RNA: GGGAGUUCUACAGUCCGACGAUCAGGGUACCAAAACCUUCUGCCUGAAAUGGGUGCCCCACCCAGUAGGGAGUUGCAGCUGAAAGUAUCUGAUGCAGAAGCAGUGACUAUACGAAAGGAGGCCCCUGAUGCUCAGACGAGAUCCAACAGAGGAUUGAGCAUCA
B6: chr2:241070490:241070491:-_ENSG00000172428_ENST00000607357|hu_mus|FALSE|FALSE (ssRNA)
RNA: GGGAGUUCUACAGUCCGACGAUCUCACAGACAUGGAGCACAUAGGACCGGGCGGCCUCACUGGACAUCAUCAUCAUCAAAAAGGUCUUCAAAAUCAUUAAAAAAGUCUGCAUGAACGGCCUUCUCAUUGGCUGCCAGGUCCAUCAACAGAGGAUUGAGCAUCA
B7: chr11:100882373:100882374:+_ENSMUSG00000019302_ENSMUST00000044721|mus_mus|FALSE|FALSE (ssRNA)
RNA: GGGAGUUCUACAGUCCGACGAUCUUCCUGGUUAGUGUUGAUUUCCUUCAGUUCAUUUUCAAUCUUCUCGAAAUUGGCCUCUAAGUCGAUCAUGUCCCGAGGGAAGGGCACCUCUGGGUUUUCACCGGUGUCCAUAAUUGGGAUCAACAGAGGAUUGAGCAUCA
B8: 90660906_90661026_1561_CDS_ENSG00000112182_ENST00000537989|human|control|control (ssRNA)
RNA: GGGAGUUCUACAGUCCGACGAUCAUCCCCCGCUCUGUCCUUGGCGUCAGGCUCAUCUCCAGACAGGCAGAGCGUGAUGCUCUCUUCCUCAUUCUCUUCACUGGGCGGCUCACUUUUAAUCUGCCCCCUGGCAAGCCCCGGCUUCAACAGAGGAUUGAGCAUCA
B9: chr2:119552488:119552489:+_ENSMUSG00000027304_ENSMUST00000028767|mus_hu|FALSE|FALSE (ssRNA)
RNA: GGGAGUUCUACAGUCCGACGAUCGAACAUCGCUUCUUUCCACUUCAUAAACUCACUUUCGGUGAAUUCUUGGUUUGAGACAAACUCUAAACGGAACACGCGUUGGUCAUUGCCAUGCCGUAGUUGCAGCCCUUUGUUUGUUCUCAACAGAGGAUUGAGCAUCA
B10: 98509248_98511339_722_CDS_ENSG00000140450_ENST00000268042|human|control|control (ssRNA)
RNA: GGGAGUUCUACAGUCCGACGAUCGUAUCCCUUUCUUUCAAUUUUGGCACUCAGCGAGACUGGACCAGAAGUGAAAAACCAACAGCCAACCAUUUUCUCUUGAGUUUUCAAUACAGGGGUUAAUAAUGCUGGUGUGUUGACAUCCAACAGAGGAUUGAGCAUCA
B11: 107603385_107603505_2018_CDS_ENSG00000091136_ENST00000393561|human|control|control (ssRNA)
RNA: GGGAGUUCUACAGUCCGACGAUCGGAAUAUGGUAUGUUGUCAAUGAAAAACUCCAAAUAAGCCCCUUCAGGCACUCGGACGAAGCCGGCUCCAGUCCAGGAGGGAAUCCGGUCCUGGAUAUAUUGCCGCUCCACUAUGCUAACCAACAGAGGAUUGAGCAUCA
B12: chr16:45382771:45382772:-_ENSMUSG00000022661_ENSMUST00000163230|mus_mus|mus_mus_mus_hu_True|38_108 (ssRNA)
RNA: GGGAGUUCUACAGUCCGACGAUCCUGAGUGUUAUUGUAAGACAAAUGGACAGGGAGGGCAUGCUUCUCAAAAAAUGUGAGCUAUUGUCUAAGACUAACAAUAUUGCUCUAGCUAUAAAAAUAAGUUAAAUGAAUAAGUUAAGACAACAGAGGAUUGAGCAUCA
B13: chr3:8561242:8561243:+_ENSMUSG00000027500_ENSMUST00000029002|mus_hu|FALSE|FALSE (ssRNA)
RNA: GGGAGUUCUACAGUCCGACGAUCAACAACCAGCUCACAGUUUCCAAGUGGAAAAAUAUUCAGUAGCAUCAUGUACUUGUACUAUAGGUAAGAGCUUAAAAUGAACAUCAUCAAUCAUGGCAUCCACAAAUAAGCCACCUGACACAACAGAGGAUUGAGCAUCA
B14: chr16:45382771:45382772:-_ENSMUSG00000022661_ENSMUST00000163230|mus_mus|mus_mus_mus_hu_True|38_98 (ssRNA)
RNA: B12 RNA with A27G, G30C, U31A, A33G, G36A, A38G, A39G, A41C, A43C

Numbering of substitutions follows the chain as printed. The full ranking holds about 24,000 sequences; the median of “enrichment r” is about 0.99, and the highest 2% start at about 3.7. Shown is part of a subset that was picked to be rich in the highest values.

In the assay the target is T1, UNK ZnF1-3. Description: nsRBNS (natural sequence RNA bind-n-seq); RBNS binding buffer (assumed for nsRBNS): 25 mM Tris pH 7.5, 150 mM KCl, 3 mM MgCl2, 0.01% Triton X-100, 500 ug/ml BSA, 20 U/ml SUPERase-In, 4 C; UNK is unkempt and MSI1 is Musashi-1; names of the RNAs are library labels; protein concentration not given here; high values mean tight binding.
Take B1: the binding signal was 0.679 enrichment R.

In turn, B2 returned a binding signal of 0.801 enrichment R.

The molecule B3 showed a binding signal of 1.63 enrichment R.

Molecule B4 displayed a binding signal of 0.699 enrichment R.

The molecule B5 displayed a binding signal of 1.25 enrichment R.

On to B6, for which the binding signal turned out to be 0.924 enrichment R.

The molecule B7 gave a binding signal of 0.394 enrichment R.

B8 yielded a binding signal of 0.641 enrichment R.

In turn, B9 returned a binding signal of 0.468 enrichment R.

The molecule B10 gave a binding signal of 1.16 enrichment R.

The molecule B11 gave a binding signal of 0.989 enrichment R.

B12 displayed a binding signal of 8.75 enrichment R.

B13: the binding signal came to 1.49 enrichment R.

Consider B14, for which the binding signal is 11.2 enrichment R.

The values above are taken from PMC12136788.
